Experimental data reported in ChEMBL document CHEMBL1156829.
In all, about 5,400 compounds were measured (“IFI”: median about 2, highest 2% from about 22 on). The sample holds the highest values, similar compounds and a random draw of the others, so the mix is not that of the screen.

Assay: NOVARTIS: Inhibition Frequency Index (IFI) - the number of HTS assays where a compound showed > 50% inhibition/induction, expressed as a percentage of the number of assays in which the compound was tested.
Type: functional

Point of comparison: `Nc1ccc(-c2nc3cc(-c4ccc5[nH]c(-c6ccc(N)cc6)nc5c4)ccc3[nH]2)cc1`, IFI 27.3%. Against it:
- CCCOC(=O)C1=C(C)NC2=C(C(=O)CC(c3ccc(OC)c(OC)c3)C2)C1c1ccc(O)c(OCC)c1 (configuration not stated) — lower, 0%
- CCOC(=O)c1cc(S(=O)(=O)NCc2ccc(F)cc2)n[nH]1 — lower, 0%
- C=CCC(=O)NC1CCN(CC(O)CN(Cc2ccccc2)S(=O)(=O)c2ccccc2)C1 (configuration not stated) — lower, 2.91%
- CC12C(=O)N(c3cccc(C(=O)O)c3)C(=O)C1C1c3ccccc3C2c2ccccc21 (configuration not stated) — lower, 0%
- CO[C@H]1C[C@H](C)Cc2cc(O)cc(c2)NC(=O)C(C)=CCC[C@H](OC)[C@@H](OC(N)=O)C(C)=CC(C)[C@H]1O (some centres not stated) — lower, 9.62%
- CCC(C)(C)c1ccc(Oc2ccc(NC(=O)c3ccc([N+](=O)[O-])o3)cc2)cc1 — lower, 15.2%
- CCOC(=O)c1ccc(NCc2c(C)[nH]c(C(=O)OCC)c2C)cc1 — lower, 0%
- CCN(CC)c1ccc(C=NNC(=O)c2ccc(Nc3nc(-c4ccccc4)cs3)cc2)c(O)c1 — the same, 27.3%
- CCN(CC)S(=O)(=O)c1ccc(-c2csc(Nc3ccc(C)c(C)c3)n2)cc1 — lower, 4.71%
- O=C(Nc1nc(-c2ccccc2)cs1)c1ccccc1O — lower, 9.79%
- Cn1nc(C(=O)NCc2ccccc2)c2c1CCN(Cc1cccc(O)c1)C2 — lower, 1.22%
- CC(C)C[C@@H]1NC(=O)[C@@H](CC(C)C)NC(=O)[C@H](C(C)C)NC(=O)[C@H]2CSSC[C@@H](NC1=O)C(=O)N2 — lower, 25.9%
- CC(C(=O)NCCCN)N(Cc1ccccc1)S(C)(=O)=O (configuration not stated) — lower, 3.92%
- Oc1ccc(-c2cncc(NCc3ccccc3)n2)cc1 — lower, 0%
- CN(C)c1cc[n+](CC(=O)c2ccc(Cl)cc2)cc1 — lower, 0%
- CN(C)c1ccc(C(=C2C=CC(=[N+](C)C)C=C2)c2ccc(N(C)C)cc2)cc1 — lower, 25.7%
- CCCCNC(=O)c1nn(-c2ccc(OC)cc2)c(=O)c2ccccc12 — lower, 2.35%
- Nc1nc(N)c2c(OCc3ccc(C(F)(F)F)cc3)cccc2n1 — lower, 7.63%
- c1ccc(-c2cc(NCCCN3CCOCC3)nc(-c3ccccn3)n2)nc1 — lower, 15.4%
- CCOC(=O)c1sc2nc(N)c(C#N)c(-c3cccs3)c2c1N — lower, 1.35%
- CSc1oc(-c2ccccc2)nc1C(N)=O — lower, 0%
- CSc1oc(C(C)(C)C)nc1[P+](c1ccccc1)(c1ccccc1)c1ccccc1 — lower, 23.2%
- COc1ccc2c(c1)C(C)(CC#N)C(=O)N2C (configuration not stated) — lower, 1.51%
- O=C1C(=Nc2cccc(C(F)(F)F)c2)c2ccccc2N1CN1CCc2ccccc2C1 — lower, 0%
- Cc1ccc(C)c(S(=O)(=O)N=C2C=C(SCC(=O)O)C(=O)c3ccccc32)c1 — lower, 6.25%
- Cc1ccc(S(=O)(=O)N=C2C=C(Sc3nnc[nH]3)C(=O)c3ccccc32)cc1 — lower, 25%
- Cc1ccc(S(=O)(=O)N=C2C=C(Sc3nc4ccccc4[nH]3)C(=O)c3ccccc32)cc1 — lower, 12.7%
- O=C1C(Sc2nnc[nH]2)=CC(=NS(=O)(=O)c2cccs2)c2ccccc21 — lower, 25%
- CCCCOc1ccc(C(=O)Oc2ccccc2-c2nc3cc(C)ccn3c2NC(C)(C)CC(C)(C)C)cc1 — lower, 4.67%
- COc1ccc(/C=C/c2nc(=O)c3ccccc3o2)cc1 — lower, 0%
- O=C(COc1ccccc1Cl)OCc1cc(=O)n2nc(C3CC3)sc2n1 — lower, 0%
- CCSCCOC(=O)C1=C(C)NC2=C(C(=O)CCC2)C1c1ccc(OC)c(Br)c1 (configuration not stated) — lower, 2.33%
- CC(C)CN(C(C(=O)NC(CN1CCCC1)c1ccccc1)c1ccccc1)S(=O)(=O)c1ccccn1 (configuration not stated) — lower, 1.96%
- CCCCCC[P+](N(CCC)CCC)(N(CCC)CCC)N(CCC)CCC — higher, 29.1%
- CCCN(CCC)[P+](CCC)(c1ccc([P+](CCC)(N(CCC)CCC)N(CCC)CCC)cc1)N(CCC)CCC — lower, 3.7%
- CCCCNC(=O)C(CC)Sc1nnc(-c2ccc(C)cc2)c(-c2ccc(C)cc2)n1 (configuration not stated) — lower, 0%
- C=CCSc1nc2sc3c(c2c(=O)n1-c1ccccc1)CCN(C)C3 — lower, 7.55%
- O=C(Cc1ccccc1)Nc1ccc(C(=O)Nc2ccc(-c3nc4ccc(NC(=O)c5ccc(NC(=O)Cc6ccccc6)cc5)c(Cl)c4[nH]3)cc2)cc1 — lower, 7.58%
- Nc1nc(Nc2cccc(Cl)c2)n[nH]1 — lower, 1.07%
- OCCCNc1cc(-c2ccnc(Nc3cccc(Cl)c3)n2)ccn1 — higher, 30.8%
- OCCCNc1cc(-c2ccccn2)nc(-c2ccccn2)n1 — lower, 15.4%
- Cc1nc2ccc(Cl)cc2c(O)c1I — lower, 0.752%
- CC(=O)N(C)C1=C(N2CCCC2)C(=O)c2ccccc2C1=O — lower, 0%
- CC(=O)N(C1=C(N(C)C)C(=O)c2ccccc2C1=O)c1ccc(Cl)c(Cl)c1 — lower, 7.69%
- CC(=O)N(C)C1=C(N2CCCCCC2)C(=O)c2ccccc2C1=O — lower, 22.5%
- CC(=O)N(C)C1=C(N2CCOCC2)C(=O)c2ccccc2C1=O — lower, 22.1%
- CC(=O)N(C1=C(N(C)C)C(=O)c2ccccc2C1=O)c1cc(C)cc(C)c1 — lower, 15.4%
- CC(=O)N(C1=C(N(C)C)C(=O)c2ccccc2C1=O)c1ccc(F)cc1 — higher, 31.1%
- CC(=O)N(C1=C(N2CCOCC2)C(=O)c2ccccc2C1=O)c1ccc(F)cc1 — lower, 24.7%
- CC(=O)N(C1=C(N2CCOCC2)C(=O)c2ccccc2C1=O)c1ccc(I)cc1 — lower, 18.7%
- CC(=O)N(C1=C(N2CCCC2)C(=O)c2ccccc2C1=O)c1ccc(F)cc1 — lower, 8.11%
- COc1cccc(-c2ccc(O)c(CN(C)CC(O)c3ccccc3)c2)n1 (configuration not stated) — lower, 2.56%
- Cc1c(-c2ccccc2)c2ccccc2n1CCc1ccc(C)[n+](C)c1 — lower, 1.22%
- COC(=O)c1sc(-c2ccccc2)cc1NC(=O)c1ccc(S(=O)(=O)N2CCCCCC2)cc1 — lower, 0%
- CC[n+]1c(C=C2Sc3ccccc3N2CCO)sc2ccccc21 — lower, 4.69%
- CCc1ccc(-n2c(C(CC)N(CCC(C)C)C(=O)Nc3ccc(Cl)c(Cl)c3)nc3ccccc3c2=O)cc1 (configuration not stated) — lower, 6.67%
- Cc1c(Cl)cccc1NC(=S)N(CCCN(C)c1ccccc1)Cc1cccn1Cc1ccc(Cl)cc1 — lower, 6.45%
- COC(=O)C1=CNC=C(C(=O)OC)C1c1cc(OC)c(OC)c(OC)c1 — lower, 2.38%
- NCC(c1ccc(F)cc1)c1ccc(F)cc1 — lower, 0%
- CCCc1c(C)nc2ccc(Br)cc2c1O — lower, 3.03%
- O=C1C(N2CCCCC2)=C(N2CCCCC2)C(=O)c2ccccc21 — lower, 0%
- Cn1c2c([n+](C)c1CCl)C(=O)c1ccccc1C2=O — higher, 35.7%
- Cn1c(=O)c(Cl)c2c3c(c(Cl)ccc31)C(=O)c1ccccc1-2 — lower, 3.03%
- CN(C)CCNc1ncc(C(=O)NCc2ccccc2)c(NCCc2ccccc2)n1 — lower, 1.92%
- COc1cc(C(=O)NCCc2ccccn2)ccc1OC1CCN(CC(c2ccccc2)c2ccccc2)CC1 — lower, 1.37%
- CCOc1cc(-c2nc3c(=O)n(C)c(=O)nc-3n(C)n2)ccc1OC(C)C — higher, 30.8%
- CCOc1ccc(-c2noc(-c3ccncc3)n2)cc1OCC — lower, 0%
- CCOc1cc(-c2nnc3[nH]c(=O)n(C)c(=O)c3n2)ccc1OC(C)C — lower, 4.44%
- O=C(Nc1ccc(NC(=O)c2ccco2)cc1Cl)c1ccccc1 — lower, 0%
- Cc1nc([P+](c2ccccc2)(c2ccccc2)c2ccccc2)c(N2CCCCC2)o1 — lower, 9.09%
- CN(C)c1oc(-c2ccc(Cl)cc2Cl)nc1[P+](c1ccccc1)(c1ccccc1)c1ccccc1 — lower, 20.4%
- Clc1ccccc1-c1nc([P+](c2ccccc2)(c2ccccc2)c2ccccc2)c(N2CCOCC2)o1 — lower, 25.9%
- O=C(Nc1cc(C(F)(F)F)cc(C(F)(F)F)c1)Nc1ccc2nnsc2c1 — lower, 12.8%
- C=CCSC1=NC2(CC(c3ccccc3)c3cc(Cl)c(O)cc3O2)CC(C)(C)N1 (configuration not stated) — lower, 0%
- O=C(c1cccc([N+](=O)[O-])c1)c1ccc(Cl)c(Cl)c1 — lower, 0%
- COc1ccc(-c2nc3cc(Cc4ccc5[nH]c(-c6ccc(OC)cc6)nc5c4)ccc3[nH]2)cc1 — lower, 25.7%
- COc1ccc(C(=O)Nc2ccc(-c3nc4ccc(NC(=O)c5ccc(OC)cc5)cc4[nH]3)cc2)cc1 — lower, 12.8%
- Brc1ccc(C=NNc2nc3ccccc3[nH]2)cc1 — lower, 9.02%
- Nc1ccc(-c2nc3cc(Cc4ccc5[nH]c(-c6ccc(N)cc6)nc5c4)ccc3[nH]2)cc1 — lower, 10.3%
- c1cncc(-c2nc3cc(-c4ccc5[nH]c(-c6cccnc6)nc5c4)ccc3[nH]2)c1 — lower, 5.56%
- Brc1ccc(C=Nc2ccc(-c3nc4cc(-c5ccc6[nH]c(-c7ccc(N=Cc8ccc(Br)cc8)cc7)nc6c5)ccc4[nH]3)cc2)cc1 — lower, 23.1%
- Nc1ccc(-c2nc3cc(Oc4ccc5[nH]c(-c6ccc(N)cc6)nc5c4)ccc3[nH]2)cc1 — lower, 15.4%
- Nc1ccc(-c2nc3cc(Oc4ccc(Oc5ccc6[nH]c(-c7ccc(N)cc7)nc6c5)cc4)ccc3[nH]2)cc1 — lower, 5.8%
- N=c1c2ccccc2nnn1-c1ccc(C(F)(F)F)cc1 — lower, 2.53%
- COC(=O)c1sc2nc(CN3CCC(C)CC3)ccc2c1NC(=O)c1ccc(C)s1 — lower, 1.74%
- CCOc1ccccc1-n1c(SCC(=O)c2ccc(Cl)cc2)nc2[nH]ncc2c1=O — lower, 1.16%
- CC(=O)NC(CO)C(O)c1ccc([N+](=O)[O-])cc1 (configuration not stated) — lower, 0%
- COc1ccc(S(=O)(=O)N(C)CCCNc2ccnc3cc(Cl)ccc23)cc1 — lower, 10.2%
- CC(c1nc2ccccc2c(=O)n1C)N1CCN(C(=O)C(C)(C)C)CC1 (configuration not stated) — lower, 0%
- O=C(Nc1c2ccccc2nc2ccccc12)c1cc(Cl)ccc1O — lower, 3.03%
- N#Cc1ccc(NC(=O)c2cc(Cl)ccc2O)cc1 — lower, 24.7%
- O=C(Nc1cccc(Cl)c1)c1cc2ccccc2cc1O — lower, 9.62%
- CCCN(C(=O)Nc1c(C(C)C)cccc1C(C)C)C(CC)c1nc2ccccc2c(=O)n1-c1cccc(C)c1 (configuration not stated) — lower, 0.943%
- CCOC(=O)N1CCN(C(=O)C(=O)NNC(=O)COc2ccc(Cl)cc2Br)CC1 — lower, 0%
- OC1(c2ccc(Br)cc2)CCN(C2CCN(Cc3ccccc3)CC2)CC1 — lower, 1.57%
- COCC(=O)NCc1ccc(OC2CCN(CC(c3ccccc3)c3ccccc3)CC2)cc1 — lower, 1.41%
